Results from PubChem BioAssay AID1347416 (National Center for Advancing Translational Sciences (NCATS), 2020).
The campaign covered roughly 4,100 compounds. About 1,600 (39%) were called active. Another 25% or so got no clear call; they are omitted. Calls come from the whole dose curve; as a rule, active = well fitted inhibition curve with a large enough effect; inconclusive = small, poorly fitted or top-dose-only effect; inactive = no such curve, though single readings can be large or run the other way. Some of the results follow.

Experiment: qHTS Validation assay for Inhibitors of Plasmodium falciparum Dd2 growth in vitro; note: nearly all actives have a fitted effect of over 70% in size
Conditions: P. falciparum Dd2 in RBCs, SYBR Green growth, 72 h; series mostly up to 28.7 µM; activity change, negative = inhibition: at the top concentration
In short: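 P. falciparum Dd2-infected red blood cells (2.5% hematocrit, 0.3% parasitemia) grown 72 h at 37 °C under 5% O2 with compounds in a titration, 29 uM to 0.5 nM final. Growth read as SYBR Green-1 fluorescence after ~16 h lysis; artesunate 300 nM as positive control.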
% is set by controls: 0 for no effect and ±100 for the full control effect; potency is the fitted concentration of half-maximal effect.

Activity change, negative = inhibition, inactive:
CC1=NS(=O)(=O)N(Cc2ccc(F)c(F)c2)C=C1C(=O)O 15.4%
CCn1cc(C(=O)N2CCN(c3cccc(C)c3)C(C)C2)c(=O)c2cc(S(=O)(=O)N3CCOCC3)ccc21 (centres undefined) 7.89%
CCCCSc1nnc2c(n1)OC(C)N(C(C)=O)c1ccccc1-2 (centres undefined) 9.17%
COCCOC1CCOC2(CCN(C(=O)c3ccco3)CC2)C1 (centres undefined) -41.3%
CCCC(=O)NCCc1noc(-c2ccccc2)n1 30.7%
CN1c2cc(C(=O)NCc3ccc(F)cc3)ccc2C(=O)N2CCCCCC21 (centres undefined) 10%
CCOc1ccc2ncc3c(-c4ccccc4)nn(CC(=O)Nc4cccc(F)c4)c3c2c1 67.4%
Cc1noc([C@@H]2CN(C3CCSCC3)C[C@H]2CO)n1 16.2%
Cn1cnc(C(=O)NCC(=O)N2CCCCCNC(=O)CC2c2ccccc2)c1 (centres undefined) 4.59%
Cc1c(C#N)c(N)nc(Cl)c1C#N -5.23%
CCc1ccc(C(=O)N2C[C@@H](CO)[C@H](c3ccccn3)C2)cc1 3.1%
O=C(NC[C@H]1O[C@H](Cc2cc(CN3CCNCC3)on2)CC[C@@H]1O)c1ccccc1F 88%
Cc1ccsc1C(=O)N1CC(Oc2ccc(-c3nc(-c4ccccc4)no3)cc2)C1 4.37%
CCn1nc(C)c(-c2cc(C(=O)NCCc3noc(-c4ccccc4)n3)no2)c1C -0.509%
Cn1c(-n2cccc2)c(-c2c(-c3ccc(F)cc3)[nH]c3c2c(=O)n(C)c(=O)n3C)c(=O)n(C)c1=O 45.5%
Cc1ccc(S(=O)(=O)NCc2nc3nc(C)cc(C)n3n2)c(C)c1 12.5%
CCc1ccc(S(=O)(=O)N2CCC(n3cnnc3CC)CC2)cc1 -9.08%
CCOc1ccc(-c2cc3c(=O)n(CCNC(=O)c4ccccc4)ccn3n2)cc1 13.3%
Cc1nn(C)cc1CN(C)C(=O)CC12CC3CC(CC(C3)C1)C2 21.6%
COc1ccc2ncc3c(-c4ccc(C)c(C)c4)nn(CC(=O)NC4CCCCC4)c3c2c1 31%
COc1cc(Cc2cc(N)nc(N)n2)cc(OC)c1OC 46.1%
COc1ccc(C)cc1NC(=O)N1c2ccccc2CC1c1nc(C2CC2)no1 (centres undefined) -12.9%
Cc1ccc(Cl)cc1N1CCN(C(=O)c2ccc3c(Cl)c4c(nc3c2)CCCC4)CC1 -6.77%
CCC(C)NC(=O)C1COC2(CCN(C(=O)c3cccc(Cl)c3)CC2)N1C(=O)c1ccccc1C (centres undefined) -20%
CCN(Cc1nc2ccccc2n1C)c1ccccc1 6.82%
CN(C)c1ncnc2sc3c(c12)CCN(Cc1ccc2cc[nH]c2c1)C3 -7.09%
COC(=O)COc1ccc(-c2nccc(-c3ccccn3)n2)cc1 40%
Cc1ccc(Cl)cc1NC(=O)c1nnn(Cc2ccccc2)c1N 15%
CCOC(=O)CC(=O)CSc1ccc2nnc(-c3ccccc3)n2n1 -4.34%
Cc1cn2nc(-c3nc(C4CCCN(C(=O)Cc5ccsc5)C4)no3)cc2c(=O)[nH]1 (centres undefined) 2.56%
COc1ccccc1N1CCN(C(=O)CNS(=O)(=O)c2ccc(Br)s2)CC1 40.1%
COc1ccc(-c2cc3c(=O)n(CCNC(=O)c4ccc(C)c(F)c4)ccn3n2)cc1 -1.49%
COc1ccc(C(=O)N2CCCC(O)(CN3CCCC3)C2)cc1Cl (centres undefined) -13.3%
O=C(CCc1nc2cccnc2n1Cc1ccccc1)NCc1cccc(Cl)c1 12.7%

Potency, active:
Cc1ccc(Cl)cc1NC(=O)c1cc2ccccc2cc1O 1.5 µM
COCCc1nn2c(=O)cc(COC(=O)C(c3ccccc3)c3ccccc3)nc2s1 2.66 µM
CN(C(=O)CSc1nc2ccc(NC(=O)CCc3ccccc3)cc2s1)c1ccccc1 13.3 µM
O=C(NCC1CCCCC1)c1cc2ccccc2cc1O 9.44 µM
OC(CNC1CCCCCC1)COc1cccc2ccccc12 (centres undefined) 1.88 µM
Cc1nn2c(c1-c1ccccc1OCc1ccccc1)N(Cc1ccccc1)CCC2 15.3 µM
O=C(NCCc1ccncc1)c1ccc(-c2nnc3ccc(NC(=O)C4CCC4)cn23)cc1 2.99 µM
O=C(c1ccc([N+](=O)[O-])o1)N1CCN(c2nc3c(F)cc(F)cc3s2)CC1 5.96 µM
CCN1CCN(Cc2ccc(NC(=O)c3cc(NC(=O)C(=O)c4c[nH]c5ccccc45)cc(OC)c3)cc2C(F)(F)F)CC1 0.668 µM
COc1ccccc1CNC[C@H]1O[C@H](Cc2cc(CN(C)Cc3ccccc3)on2)CC[C@@H]1O 2.99 µM
COc1ccc2cc1Nc1ccc(cc1)C[C@H](NCc1ccc3c(c1)CCO3)C(=O)N(C)[C@H](C(=O)NCCC(C)C)C2 3.35 µM
CC(=O)N1CCc2cc(Br)cc(S(=O)(=O)N3CCCCCC3)c21 5.31 µM
COc1ccc(CCn2c(=N)c(C(=O)NC3CCCC3)cc3c(=O)n4cccc(C)c4nc32)cc1 0.75 µM
CC1=C[C@@H](CN2CCOCC2)[C@H](C(C)C)C[C@H]1Cc1nnc(-c2ccc([N+](=O)[O-])cc2)o1 9.44 µM
CC(=O)Nc1ccc(CN2CCc3nc(C(C)C)nc(-c4ccc(Cl)cc4)c3CC2)cc1 2.66 µM
CCCCCCCNC(=O)C1(CC2CC(c3cccc(Br)c3)=NO2)CCN(C(=O)c2cc(OCC)c(OCC)c(OCC)c2)CC1 (centres undefined) 10.6 µM
CC(C)c1nc2c(c(-c3ccc(O)cc3)n1)CCN(Cc1ccc(C(F)(F)F)cc1)CC2 5.31 µM
COC[C@H]1CCCN1[C@@H]1[C@H](O)[C@H](CO)O[C@@H]1CN(Cc1cccc(Cl)c1)Cc1cccc(Cl)c1 10.6 µM
CCOc1ccccc1C1c2[nH]c3ccccc3c2C[C@H]2C(=O)N(C3CCN(Cc4ccccc4)CC3)CC(=O)N12 (some centres undefined) 2.37 µM
Fc1cccc(NC(=S)NNc2c3ccccc3nc3ccccc23)c1 15 µM
CCc1ccc(S(=O)(=O)c2nnn3c2nc(Nc2ccc(F)cc2)c2cc(Cl)ccc23)cc1 2.11 µM
Cc1ccccc1NC(=O)c1cc2c(-c3ccccc3)nn(-c3ccccc3)c2s1 11.9 µM
Cc1cccn2c(=O)c3cc(C(=O)NC(C)c4ccccc4)c(=N)n(CCOCCO)c3nc12 (centres undefined) 10.6 µM
COc1ccc(C(=O)Nc2nc3c(s2)C[C@@H]2[C@](C)(CO)[C@H](O)CC[C@@]2(C)[C@@H]3CC(=O)NCc2ccco2)cc1 2.66 µM
C#CCN(C)C(=O)C[C@@H]1c2nc(NC(=O)c3ccc(OC)cc3)sc2C[C@@H]2[C@](C)(CO)[C@H](O)CC[C@]21C 2.66 µM
